According to ChEMBL document CHEMBL2218924, “A broad activity screen in support of a chemogenomic map for kinase signalling research and drug discovery” (Biochem J, 2013):

Columns and labels:
[1] = target: T1, Ephrin type-A receptor 3 (Homo sapiens) (UniProt P29320); settings: at 10 µM
T1 sequence (whole entry): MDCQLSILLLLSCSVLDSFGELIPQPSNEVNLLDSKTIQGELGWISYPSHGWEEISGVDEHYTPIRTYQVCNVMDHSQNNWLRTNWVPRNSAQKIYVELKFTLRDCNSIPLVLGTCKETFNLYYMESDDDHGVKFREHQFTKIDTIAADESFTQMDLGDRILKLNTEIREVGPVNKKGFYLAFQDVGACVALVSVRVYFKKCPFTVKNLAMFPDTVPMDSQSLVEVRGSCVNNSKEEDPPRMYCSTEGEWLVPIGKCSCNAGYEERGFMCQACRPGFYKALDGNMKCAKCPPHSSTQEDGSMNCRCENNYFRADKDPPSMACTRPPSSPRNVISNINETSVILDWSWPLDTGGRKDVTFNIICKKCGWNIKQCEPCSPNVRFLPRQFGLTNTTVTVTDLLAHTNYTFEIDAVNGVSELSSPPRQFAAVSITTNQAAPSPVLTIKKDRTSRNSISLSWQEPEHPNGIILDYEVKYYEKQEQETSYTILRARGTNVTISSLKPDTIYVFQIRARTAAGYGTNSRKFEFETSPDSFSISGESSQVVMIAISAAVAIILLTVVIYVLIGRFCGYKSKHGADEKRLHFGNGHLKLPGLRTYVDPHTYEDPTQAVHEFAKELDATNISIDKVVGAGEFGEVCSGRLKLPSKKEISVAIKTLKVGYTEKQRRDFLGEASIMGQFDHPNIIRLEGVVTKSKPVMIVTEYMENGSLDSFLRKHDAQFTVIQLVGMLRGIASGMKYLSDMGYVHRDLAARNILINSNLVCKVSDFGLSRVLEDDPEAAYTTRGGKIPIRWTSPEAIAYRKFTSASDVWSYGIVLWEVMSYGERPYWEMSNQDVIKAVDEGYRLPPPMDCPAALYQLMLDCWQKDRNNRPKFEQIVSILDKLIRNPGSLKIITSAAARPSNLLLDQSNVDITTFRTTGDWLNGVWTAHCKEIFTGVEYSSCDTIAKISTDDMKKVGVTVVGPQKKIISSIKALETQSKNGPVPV

[2] = target: Ephrin type-A receptor 4 (Homo sapiens) (UniProt P54764); settings: at 1 µM
[3] = target: Ephrin type-A receptor 4 (Homo sapiens) (UniProt P54764); settings: at 10 µM
[4] = target: Ephrin type-A receptor 5 (Homo sapiens) (UniProt P54756); settings: at 1 µM
[5] = target: Ephrin type-A receptor 5 (Homo sapiens) (UniProt P54756); settings: at 10 µM
[6] = target: Ephrin type-A receptor 7 (Homo sapiens) (UniProt Q15375); settings: at 1 µM
[7] = target: Ephrin type-A receptor 7 (Homo sapiens) (UniProt Q15375); settings: at 10 µM
[8] = target: T2, Ephrin type-A receptor 8 (Homo sapiens) (UniProt P29322); settings: at 1 µM
T2 sequence (whole entry): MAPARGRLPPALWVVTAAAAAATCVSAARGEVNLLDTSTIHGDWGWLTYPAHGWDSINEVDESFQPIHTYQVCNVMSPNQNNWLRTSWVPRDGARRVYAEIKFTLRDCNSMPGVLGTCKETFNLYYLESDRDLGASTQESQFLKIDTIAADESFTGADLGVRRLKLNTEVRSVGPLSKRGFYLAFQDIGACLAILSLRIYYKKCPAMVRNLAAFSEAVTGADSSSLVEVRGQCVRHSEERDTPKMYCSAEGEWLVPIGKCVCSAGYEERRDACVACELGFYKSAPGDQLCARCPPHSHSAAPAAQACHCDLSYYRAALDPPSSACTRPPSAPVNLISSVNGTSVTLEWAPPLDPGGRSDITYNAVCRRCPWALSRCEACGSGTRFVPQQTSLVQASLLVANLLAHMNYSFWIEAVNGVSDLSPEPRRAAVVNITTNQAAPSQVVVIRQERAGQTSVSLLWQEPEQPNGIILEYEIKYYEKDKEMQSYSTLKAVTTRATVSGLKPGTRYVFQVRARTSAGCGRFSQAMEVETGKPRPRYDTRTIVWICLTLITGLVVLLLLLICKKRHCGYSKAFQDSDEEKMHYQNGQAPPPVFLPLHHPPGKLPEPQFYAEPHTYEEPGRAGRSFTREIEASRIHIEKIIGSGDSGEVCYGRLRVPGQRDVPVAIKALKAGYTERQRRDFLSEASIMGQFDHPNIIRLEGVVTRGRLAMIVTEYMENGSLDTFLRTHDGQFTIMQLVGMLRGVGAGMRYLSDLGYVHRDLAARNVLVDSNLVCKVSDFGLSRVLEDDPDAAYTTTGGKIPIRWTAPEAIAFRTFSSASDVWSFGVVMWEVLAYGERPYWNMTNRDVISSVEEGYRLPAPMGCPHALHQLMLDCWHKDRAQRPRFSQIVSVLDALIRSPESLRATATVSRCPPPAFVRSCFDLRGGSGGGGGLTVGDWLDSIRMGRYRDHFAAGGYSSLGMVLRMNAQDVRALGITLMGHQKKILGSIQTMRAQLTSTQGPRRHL

[9] = target: T2, Ephrin type-A receptor 8 (Homo sapiens); settings: at 10 µM
[10] = target: T3, Ephrin type-B receptor 1 (Homo sapiens) (UniProt P54762); settings: at 10 µM
T3 sequence (whole entry): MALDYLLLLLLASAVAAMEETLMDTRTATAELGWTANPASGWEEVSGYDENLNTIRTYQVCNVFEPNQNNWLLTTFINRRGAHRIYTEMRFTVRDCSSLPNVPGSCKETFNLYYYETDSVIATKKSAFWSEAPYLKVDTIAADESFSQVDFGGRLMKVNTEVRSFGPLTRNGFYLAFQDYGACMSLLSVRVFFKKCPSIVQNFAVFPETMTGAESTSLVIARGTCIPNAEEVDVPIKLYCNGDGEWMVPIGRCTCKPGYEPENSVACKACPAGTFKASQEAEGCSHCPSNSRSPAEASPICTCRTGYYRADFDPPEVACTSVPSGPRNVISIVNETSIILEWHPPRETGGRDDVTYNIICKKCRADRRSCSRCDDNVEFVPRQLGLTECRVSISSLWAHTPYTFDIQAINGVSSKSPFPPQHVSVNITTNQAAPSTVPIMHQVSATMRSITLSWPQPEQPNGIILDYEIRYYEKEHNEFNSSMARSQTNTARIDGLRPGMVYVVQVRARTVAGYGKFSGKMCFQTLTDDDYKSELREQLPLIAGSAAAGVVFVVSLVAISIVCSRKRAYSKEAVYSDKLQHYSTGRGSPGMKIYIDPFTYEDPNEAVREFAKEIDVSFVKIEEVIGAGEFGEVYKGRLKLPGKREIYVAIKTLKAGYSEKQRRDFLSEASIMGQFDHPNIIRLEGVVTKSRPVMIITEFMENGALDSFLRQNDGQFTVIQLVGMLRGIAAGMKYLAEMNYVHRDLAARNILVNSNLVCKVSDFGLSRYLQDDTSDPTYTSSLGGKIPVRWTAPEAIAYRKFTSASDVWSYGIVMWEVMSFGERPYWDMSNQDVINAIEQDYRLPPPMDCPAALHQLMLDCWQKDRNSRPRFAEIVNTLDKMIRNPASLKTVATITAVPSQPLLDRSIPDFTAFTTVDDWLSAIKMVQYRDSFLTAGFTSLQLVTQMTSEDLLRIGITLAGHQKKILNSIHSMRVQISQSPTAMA

[11] = target: T4, Ephrin type-B receptor 2 (Homo sapiens) (UniProt P29323); settings: at 1 µM
T4 sequence (whole entry): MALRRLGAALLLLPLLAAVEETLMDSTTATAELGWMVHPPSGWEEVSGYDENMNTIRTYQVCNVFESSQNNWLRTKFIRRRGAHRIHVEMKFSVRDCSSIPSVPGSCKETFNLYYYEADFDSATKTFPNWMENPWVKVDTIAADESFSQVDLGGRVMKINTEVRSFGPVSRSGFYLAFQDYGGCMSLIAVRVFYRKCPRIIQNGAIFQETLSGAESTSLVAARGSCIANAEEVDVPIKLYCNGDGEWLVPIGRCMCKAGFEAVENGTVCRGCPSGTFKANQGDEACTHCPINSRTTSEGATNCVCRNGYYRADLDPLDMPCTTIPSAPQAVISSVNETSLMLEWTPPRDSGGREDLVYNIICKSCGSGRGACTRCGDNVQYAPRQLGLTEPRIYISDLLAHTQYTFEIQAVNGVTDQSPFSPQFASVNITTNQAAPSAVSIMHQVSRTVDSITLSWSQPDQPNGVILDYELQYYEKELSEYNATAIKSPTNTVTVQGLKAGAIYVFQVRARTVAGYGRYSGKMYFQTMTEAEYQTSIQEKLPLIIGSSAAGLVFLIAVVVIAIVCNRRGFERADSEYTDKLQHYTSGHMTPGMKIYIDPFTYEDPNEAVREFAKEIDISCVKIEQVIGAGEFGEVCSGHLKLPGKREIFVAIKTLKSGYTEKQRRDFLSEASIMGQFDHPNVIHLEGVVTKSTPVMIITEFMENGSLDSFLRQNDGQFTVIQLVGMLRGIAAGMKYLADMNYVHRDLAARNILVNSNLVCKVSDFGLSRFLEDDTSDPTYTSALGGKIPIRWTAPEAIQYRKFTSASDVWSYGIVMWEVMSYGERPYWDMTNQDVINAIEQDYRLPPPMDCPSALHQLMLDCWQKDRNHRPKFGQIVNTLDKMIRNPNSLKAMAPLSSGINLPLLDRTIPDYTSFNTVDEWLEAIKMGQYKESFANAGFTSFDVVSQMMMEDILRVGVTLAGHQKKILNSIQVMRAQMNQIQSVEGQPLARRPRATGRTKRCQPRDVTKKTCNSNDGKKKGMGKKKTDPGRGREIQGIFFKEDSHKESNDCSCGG

[12] = target: T4, Ephrin type-B receptor 2 (Homo sapiens); settings: at 10 µM
[13] = target: T5, Ephrin type-B receptor 3 (Homo sapiens) (UniProt P54753); settings: at 1 µM
T5 sequence (whole entry): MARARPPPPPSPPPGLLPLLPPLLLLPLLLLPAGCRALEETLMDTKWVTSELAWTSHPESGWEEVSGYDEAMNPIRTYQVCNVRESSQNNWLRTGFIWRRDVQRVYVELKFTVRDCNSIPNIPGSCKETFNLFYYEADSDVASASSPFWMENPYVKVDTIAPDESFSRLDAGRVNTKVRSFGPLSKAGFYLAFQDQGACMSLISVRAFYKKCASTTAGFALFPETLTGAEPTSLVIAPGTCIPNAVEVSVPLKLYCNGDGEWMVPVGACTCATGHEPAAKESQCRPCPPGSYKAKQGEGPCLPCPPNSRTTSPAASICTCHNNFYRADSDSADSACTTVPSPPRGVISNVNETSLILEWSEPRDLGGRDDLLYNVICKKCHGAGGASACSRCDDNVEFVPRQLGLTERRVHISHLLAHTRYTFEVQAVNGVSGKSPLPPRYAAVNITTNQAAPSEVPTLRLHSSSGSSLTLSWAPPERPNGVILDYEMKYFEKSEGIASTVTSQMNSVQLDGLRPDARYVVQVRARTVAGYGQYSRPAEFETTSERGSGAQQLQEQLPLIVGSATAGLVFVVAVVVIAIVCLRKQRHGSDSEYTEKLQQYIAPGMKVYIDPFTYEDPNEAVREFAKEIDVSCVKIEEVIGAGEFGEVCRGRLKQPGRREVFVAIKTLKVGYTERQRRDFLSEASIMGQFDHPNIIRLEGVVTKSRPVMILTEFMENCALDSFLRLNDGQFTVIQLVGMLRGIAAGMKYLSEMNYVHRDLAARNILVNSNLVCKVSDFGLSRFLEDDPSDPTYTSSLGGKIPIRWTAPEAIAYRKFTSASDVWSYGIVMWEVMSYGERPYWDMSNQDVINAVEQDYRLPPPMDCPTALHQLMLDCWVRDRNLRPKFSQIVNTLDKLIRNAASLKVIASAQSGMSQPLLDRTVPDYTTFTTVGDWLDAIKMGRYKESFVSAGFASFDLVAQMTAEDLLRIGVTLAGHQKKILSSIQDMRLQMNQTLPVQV

[14] = target: T5, Ephrin type-B receptor 3 (Homo sapiens); settings: at 10 µM
[15] = target: T6, Ephrin type-B receptor 4 (Homo sapiens) (UniProt P54760); settings: at 1 µM
T6 sequence (whole entry): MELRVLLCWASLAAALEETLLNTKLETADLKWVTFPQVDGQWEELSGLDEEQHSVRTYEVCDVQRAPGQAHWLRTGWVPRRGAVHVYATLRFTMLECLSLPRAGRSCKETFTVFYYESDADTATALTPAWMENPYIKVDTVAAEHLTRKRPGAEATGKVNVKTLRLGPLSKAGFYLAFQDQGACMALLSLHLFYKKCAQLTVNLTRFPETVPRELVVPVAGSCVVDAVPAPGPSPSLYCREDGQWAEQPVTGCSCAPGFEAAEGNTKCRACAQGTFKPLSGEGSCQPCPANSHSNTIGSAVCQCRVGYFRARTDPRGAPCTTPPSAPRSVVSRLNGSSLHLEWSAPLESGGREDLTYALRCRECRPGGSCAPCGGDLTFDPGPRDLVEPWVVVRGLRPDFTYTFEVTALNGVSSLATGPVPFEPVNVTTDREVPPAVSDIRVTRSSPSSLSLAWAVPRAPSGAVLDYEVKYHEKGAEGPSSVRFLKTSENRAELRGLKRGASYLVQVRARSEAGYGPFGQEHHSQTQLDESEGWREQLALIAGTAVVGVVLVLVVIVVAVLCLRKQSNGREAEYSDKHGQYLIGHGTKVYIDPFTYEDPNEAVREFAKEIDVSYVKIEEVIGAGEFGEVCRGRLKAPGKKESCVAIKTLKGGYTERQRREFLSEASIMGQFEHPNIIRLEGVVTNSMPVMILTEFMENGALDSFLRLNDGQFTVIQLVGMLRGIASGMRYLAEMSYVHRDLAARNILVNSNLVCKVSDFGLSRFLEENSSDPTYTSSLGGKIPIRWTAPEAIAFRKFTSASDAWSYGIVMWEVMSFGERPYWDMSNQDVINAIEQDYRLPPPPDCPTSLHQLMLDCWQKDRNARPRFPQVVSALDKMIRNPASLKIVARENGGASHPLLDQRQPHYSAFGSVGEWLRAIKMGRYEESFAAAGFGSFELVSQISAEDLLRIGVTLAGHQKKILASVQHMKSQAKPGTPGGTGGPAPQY

[16] = target: Receptor tyrosine-protein kinase erbB-4 (Homo sapiens) (UniProt Q15303); settings: at 1 µM
[17] = target: Receptor tyrosine-protein kinase erbB-4 (Homo sapiens) (UniProt Q15303); settings: at 10 µM
[18] = target: Focal adhesion kinase 1 (Homo sapiens) (UniProt Q05397); settings: at 1 µM

Ephrin type-A receptor 4 (Homo sapiens), sequence (P54764 whole entry): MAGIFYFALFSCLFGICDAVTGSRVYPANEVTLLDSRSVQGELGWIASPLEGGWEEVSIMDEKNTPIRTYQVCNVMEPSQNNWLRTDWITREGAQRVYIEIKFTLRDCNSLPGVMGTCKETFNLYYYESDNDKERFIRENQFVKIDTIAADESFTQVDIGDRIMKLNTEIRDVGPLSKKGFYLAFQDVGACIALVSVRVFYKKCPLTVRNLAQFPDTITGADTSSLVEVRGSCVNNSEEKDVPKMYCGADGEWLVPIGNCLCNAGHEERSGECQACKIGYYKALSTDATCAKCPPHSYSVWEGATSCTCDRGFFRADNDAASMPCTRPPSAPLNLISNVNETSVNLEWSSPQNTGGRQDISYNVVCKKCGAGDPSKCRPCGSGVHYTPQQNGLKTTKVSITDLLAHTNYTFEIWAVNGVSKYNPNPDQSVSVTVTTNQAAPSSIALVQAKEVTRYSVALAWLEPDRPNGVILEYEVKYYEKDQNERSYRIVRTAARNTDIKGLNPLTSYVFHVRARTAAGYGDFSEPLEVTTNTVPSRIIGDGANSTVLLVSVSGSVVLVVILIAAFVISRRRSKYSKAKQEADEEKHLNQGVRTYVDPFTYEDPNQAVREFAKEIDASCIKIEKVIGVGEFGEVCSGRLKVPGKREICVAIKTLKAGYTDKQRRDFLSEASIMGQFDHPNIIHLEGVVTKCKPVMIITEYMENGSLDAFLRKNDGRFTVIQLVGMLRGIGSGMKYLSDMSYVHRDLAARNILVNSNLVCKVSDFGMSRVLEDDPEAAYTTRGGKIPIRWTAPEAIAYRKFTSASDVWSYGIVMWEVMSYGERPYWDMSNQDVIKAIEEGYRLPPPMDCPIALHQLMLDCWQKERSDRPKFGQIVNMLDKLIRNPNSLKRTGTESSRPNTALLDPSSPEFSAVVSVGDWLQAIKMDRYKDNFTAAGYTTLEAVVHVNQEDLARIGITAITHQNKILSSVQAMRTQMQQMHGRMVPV
Ephrin type-A receptor 7 (Homo sapiens), sequence (Q15375 28-998 limits assumed): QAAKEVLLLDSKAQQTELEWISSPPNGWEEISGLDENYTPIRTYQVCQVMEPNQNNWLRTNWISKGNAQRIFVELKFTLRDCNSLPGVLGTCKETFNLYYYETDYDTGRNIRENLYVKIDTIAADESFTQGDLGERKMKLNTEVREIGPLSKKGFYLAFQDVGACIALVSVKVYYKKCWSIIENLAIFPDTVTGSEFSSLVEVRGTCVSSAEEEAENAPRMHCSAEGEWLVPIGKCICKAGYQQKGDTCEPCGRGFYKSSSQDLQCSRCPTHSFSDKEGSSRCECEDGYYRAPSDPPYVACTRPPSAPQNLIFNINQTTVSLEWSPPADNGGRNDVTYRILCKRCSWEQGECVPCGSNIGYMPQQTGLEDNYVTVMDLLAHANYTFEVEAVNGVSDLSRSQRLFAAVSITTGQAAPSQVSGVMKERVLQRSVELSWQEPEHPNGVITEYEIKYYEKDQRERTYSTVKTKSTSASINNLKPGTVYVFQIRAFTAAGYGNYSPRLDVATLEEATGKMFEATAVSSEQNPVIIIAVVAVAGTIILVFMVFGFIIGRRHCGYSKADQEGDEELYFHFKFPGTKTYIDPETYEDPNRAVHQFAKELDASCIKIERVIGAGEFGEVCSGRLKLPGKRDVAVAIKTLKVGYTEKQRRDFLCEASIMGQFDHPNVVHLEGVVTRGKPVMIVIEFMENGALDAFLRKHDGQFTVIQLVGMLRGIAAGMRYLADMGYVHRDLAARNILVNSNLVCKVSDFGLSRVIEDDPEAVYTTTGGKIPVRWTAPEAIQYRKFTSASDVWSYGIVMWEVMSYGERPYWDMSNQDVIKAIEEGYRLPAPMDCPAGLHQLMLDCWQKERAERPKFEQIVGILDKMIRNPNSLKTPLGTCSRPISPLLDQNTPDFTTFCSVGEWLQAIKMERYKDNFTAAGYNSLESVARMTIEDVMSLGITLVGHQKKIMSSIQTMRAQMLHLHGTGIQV
Ephrin type-A receptor 5 (Homo sapiens), sequence (P54756 whole entry): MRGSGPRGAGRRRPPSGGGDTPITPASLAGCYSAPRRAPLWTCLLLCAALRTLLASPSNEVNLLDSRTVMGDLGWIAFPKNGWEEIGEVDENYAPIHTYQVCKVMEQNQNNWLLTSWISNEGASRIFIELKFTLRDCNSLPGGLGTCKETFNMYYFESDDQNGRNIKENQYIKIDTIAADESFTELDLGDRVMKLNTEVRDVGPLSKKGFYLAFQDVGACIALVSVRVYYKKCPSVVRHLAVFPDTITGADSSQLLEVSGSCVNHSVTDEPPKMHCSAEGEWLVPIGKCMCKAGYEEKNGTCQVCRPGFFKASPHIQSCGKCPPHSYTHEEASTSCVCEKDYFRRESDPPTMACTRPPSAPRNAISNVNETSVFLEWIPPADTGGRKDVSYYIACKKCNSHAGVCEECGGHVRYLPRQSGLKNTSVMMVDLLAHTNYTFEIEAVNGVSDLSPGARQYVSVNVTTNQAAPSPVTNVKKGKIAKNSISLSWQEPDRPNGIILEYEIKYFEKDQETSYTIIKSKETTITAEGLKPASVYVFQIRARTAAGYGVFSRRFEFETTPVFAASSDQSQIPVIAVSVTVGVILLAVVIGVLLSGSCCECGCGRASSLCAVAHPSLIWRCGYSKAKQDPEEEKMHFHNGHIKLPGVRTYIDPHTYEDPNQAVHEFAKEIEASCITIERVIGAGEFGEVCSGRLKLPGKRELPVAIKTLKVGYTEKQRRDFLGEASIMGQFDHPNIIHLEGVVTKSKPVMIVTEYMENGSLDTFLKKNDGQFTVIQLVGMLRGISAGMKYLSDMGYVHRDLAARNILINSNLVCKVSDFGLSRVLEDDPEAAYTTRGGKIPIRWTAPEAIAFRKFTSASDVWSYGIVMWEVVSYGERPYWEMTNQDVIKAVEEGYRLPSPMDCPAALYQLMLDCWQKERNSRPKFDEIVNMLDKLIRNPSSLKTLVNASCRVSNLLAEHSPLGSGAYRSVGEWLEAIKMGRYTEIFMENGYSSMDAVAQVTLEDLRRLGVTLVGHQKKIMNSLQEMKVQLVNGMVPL
Receptor tyrosine-protein kinase erbB-4 (Homo sapiens), sequence (Q15303 whole entry): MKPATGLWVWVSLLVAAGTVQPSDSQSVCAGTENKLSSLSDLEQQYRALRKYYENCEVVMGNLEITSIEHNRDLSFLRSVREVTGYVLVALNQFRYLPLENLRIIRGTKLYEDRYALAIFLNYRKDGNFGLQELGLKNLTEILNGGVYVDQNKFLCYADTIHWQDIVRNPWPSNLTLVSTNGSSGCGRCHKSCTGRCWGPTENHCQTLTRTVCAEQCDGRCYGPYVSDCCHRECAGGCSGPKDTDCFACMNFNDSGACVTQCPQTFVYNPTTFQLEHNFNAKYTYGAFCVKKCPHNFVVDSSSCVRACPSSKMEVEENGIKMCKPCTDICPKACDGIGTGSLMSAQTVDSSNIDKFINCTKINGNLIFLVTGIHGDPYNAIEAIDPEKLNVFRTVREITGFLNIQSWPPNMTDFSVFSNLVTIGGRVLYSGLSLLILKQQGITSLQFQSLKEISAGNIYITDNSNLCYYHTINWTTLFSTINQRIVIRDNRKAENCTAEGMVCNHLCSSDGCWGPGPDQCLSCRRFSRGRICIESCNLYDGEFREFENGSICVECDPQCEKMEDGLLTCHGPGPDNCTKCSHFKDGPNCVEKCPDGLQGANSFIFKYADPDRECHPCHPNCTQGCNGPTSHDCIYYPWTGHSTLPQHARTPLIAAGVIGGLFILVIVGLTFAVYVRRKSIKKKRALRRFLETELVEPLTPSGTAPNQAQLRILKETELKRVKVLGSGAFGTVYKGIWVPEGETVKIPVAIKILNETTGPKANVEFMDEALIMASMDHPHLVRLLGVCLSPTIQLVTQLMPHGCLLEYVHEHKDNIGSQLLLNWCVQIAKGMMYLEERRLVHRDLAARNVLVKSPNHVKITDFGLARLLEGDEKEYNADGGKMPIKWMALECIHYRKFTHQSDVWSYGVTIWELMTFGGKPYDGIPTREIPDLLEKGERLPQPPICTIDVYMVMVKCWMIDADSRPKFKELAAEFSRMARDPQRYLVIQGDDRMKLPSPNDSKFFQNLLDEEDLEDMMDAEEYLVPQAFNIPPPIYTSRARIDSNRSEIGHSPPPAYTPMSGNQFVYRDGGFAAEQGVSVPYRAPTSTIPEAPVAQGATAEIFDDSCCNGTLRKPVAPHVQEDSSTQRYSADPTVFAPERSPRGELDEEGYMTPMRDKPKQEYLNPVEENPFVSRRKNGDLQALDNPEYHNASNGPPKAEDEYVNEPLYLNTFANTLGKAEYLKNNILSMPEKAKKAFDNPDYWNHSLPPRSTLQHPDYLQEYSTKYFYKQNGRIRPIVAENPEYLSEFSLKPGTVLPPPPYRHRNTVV

## O=C(CCCc1ccc(-c2ccccc2F)cc1)Nc1ccc(O)cc1
[1]
  residual activity: 111%
[2]
  residual activity: 108%
[3]
  residual activity: 96%
[4]
  residual activity: 111%
[5]
  residual activity: 106%
[6]
  residual activity: 102%
[7]
  residual activity: 104%
[8]
  residual activity: 103%
[9]
  residual activity: 94%
[10]
  residual activity: 98%
[11]
  residual activity: 107%
[12]
  residual activity: 112%
[13]
  residual activity: 109% (inactive)
[14]
  residual activity: 97%
[15]
  residual activity: 93%
[16]
  residual activity: 111%
[17]
  residual activity: 127%
[18]
  residual activity: 105%
